Experimental data taken from PubChem BioAssay (NCATS).
Values joined by “and” are separate entries in the source; they are usually repeats but may differ in a detail not shown here. Identical values can stand only once. Records with an inconclusive call do not appear. Where a call stands in place of a potency, no number is given. Active and inactive are the calls of the source. Calls follow the shape of the dose curve; as a rule, active = well fitted inhibition curve with a large enough effect; inconclusive = small, poorly fitted or top-dose-only effect; inactive = flat fitted curve, though single readings scatter.

test system: astro; experiment: Drug repurposing screens with cells derived from glioblastoma tumor samples (AID 1345199); details: viability, ATP luminescence, 48 h; series mostly up to 45.9 µM; also: nearly all actives have a fitted effect of over 40% in size
Procedure: CD133+ cells were isolated from GBM patient biopsies and cultured as neurospheres. Neurospheres from four patients were used to screen the NCATS pharmaceutical collection (NPC) library of approved drugs and bioactive compounds. […] The neurospheres were incubated with drugs for 48 hours in 1536-well format, then assayed with an ATP content cell viability assay. […] These hits were cherry picked to confirm activity in the four original GBM lines screened plus three other slower growing GMB lines (unable to yield enough cells for a full primary screen). Variable activities of the confirmed primary hits in the different GBM patient lines were observed. The patient line 206 responded to the greatest number of compounds and line 923 responded to the least amount of active compounds.
Potency is read from the fitted curve at half-maximal effect.

SMILES	Potency
Clc1ccc2nsnc2c1NC1=NCCN1	inactive
O=C(c1ccc(OCCN2CCCCC2)cc1)c1c(-c2ccc(O)cc2)sc2cc(O)ccc12	17.8 µM (active)
Nc1c2c(nc3ccccc13)CCCC2	inactive
COc1ccccc1OCCNCC(O)COc1cccc2[nH]c3ccccc3c12 (stereo not given)	inactive
Cc1cnc(C(=O)NCCc2ccc(S(=O)(=O)NC(=O)NC3CCCCC3)cc2)cn1	inactive
NS(=O)(=O)c1cc2c(cc1Cl)NCNS2(=O)=O	inactive
NCCS(=O)(=O)O	inactive
O=c1c(-c2ccc(O)cc2)coc2cc(O)cc(O)c12	10 µM (active)
CC(C)(C)C(=O)Oc1ccc(S(=O)(=O)Nc2ccccc2C(=O)NCC(=O)O)cc1	inactive
CC(C)Cc1ccc(C(C)C(=O)O)cc1 (stereo not given)	inactive
COc1cc2nc(N3CCN(C(=O)c4ccco4)CC3)nc(N)c2cc1OC	25.1 µM (active)
CCOC(=O)Nc1ccc(NCc2ccc(F)cc2)nc1N	inactive
CN(Cc1cnc2nc(N)nc(N)c2n1)c1ccc(C(=O)N[C@@H](CCC(=O)O)C(=O)O)cc1	inactive
O=C1N(c2ccccc2)c2ccccc2C1(Cc1ccncc1)Cc1ccncc1	inactive
Cn1c(=O)c2c(ncn2C)n(C)c1=O	inactive
NC(CO)C(=O)NNCc1ccc(O)c(O)c1O (stereo not given)	inactive
Cn1cnc2c1c(=O)[nH]c(=O)n2C	inactive
CC(C)(Oc1ccc(C2CC2(Cl)Cl)cc1)C(=O)O (stereo not given)	inactive
NCCc1cnc[nH]1	inactive
CN(C)CCC=C1c2ccccc2C=Cc2ccccc21	inactive

SMILES	Potency
CC(COc1ccccc1)N(CCCl)Cc1ccccc1 (stereo not given)	inactive
Nc1nnc(-c2cccc(Cl)c2Cl)c(N)n1	inactive
Cc1ccc(-c2cc(C(F)(F)F)nn2-c2ccc(S(N)(=O)=O)cc2)cc1	inactive
Nc1ccn([C@H]2CC[C@@H](CO)O2)c(=O)n1	inactive
COc1ccc(C2CNC(=O)C2)cc1OC1CCCC1 (stereo not given)	inactive
Fc1ccc([C@@H]2CCNC[C@H]2COc2ccc3c(c2)OCO3)cc1	22.4 µM (active)
COc1nc(C)nc(Cl)c1NC1=NCCN1	inactive
O=C1c2c(O)ccc(O)c2C(=O)c2c(NCCNCCO)ccc(NCCNCCO)c21	5.01 µM (active)
CC(C)NCC(O)COc1ccc(CCOCC2CC2)cc1 (stereo not given)	inactive
CN(CCOc1ccc(NS(C)(=O)=O)cc1)CCc1ccc(NS(C)(=O)=O)cc1	inactive
Cc1cc(C(C)(C)C)c(O)c(C)c1CC1=NCCN1	inactive
CCCCc1oc2ccccc2c1C(=O)c1cc(I)c(OCCN(CC)CC)c(I)c1	28.2 µM (active) and 20 µM (active)
Cc1cc(C(C)(C)C)cc(C)c1CC1=NCCN1	inactive
NC(=O)NO	inactive
OCCN(CCO)c1nc(N2CCCCC2)c2nc(N(CCO)CCO)nc(N3CCCCC3)c2n1	inactive
OCCN1CCN(CCCN2c3ccccc3Sc3ccc(C(F)(F)F)cc32)CC1	22.4 µM (active)
Cc1ccc(C(=O)Nc2ccc(S(=O)(=O)O)c3cc(S(=O)(=O)O)cc(S(=O)(=O)O)c23)cc1NC(=O)c1cccc(NC(=O)Nc2cccc(C(=O)Nc3cc(C(=O)Nc4ccc(S(=O)(=O)O)c5cc(S(=O)(=O)O)cc(S(=O)(=O)O)c45)ccc3C)c2)c1	inactive
CCc1cccc2c3c([nH]c12)C(CC)(CC(=O)O)OCC3 (stereo not given)	inactive
CN1CCN(CCCN2c3ccccc3Sc3ccc(Cl)cc32)CC1	20 µM (active)
COc1ccc2[nH]cc(CCNC(C)=O)c2c1	inactive
